{
  "source": "the supplement of paper PMC12350171",
  "note": "Where a name gives a salt, the structure may show the parent alone.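 Also: active when median AUC fell below 0.1.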",
  "data": [
    {"system": "S. enterica typhimurium tolC KO", "assay": "growth AUC normalised to DMSO control (median) (fraction of control); higher = less growth inhibition, active = hit call of the paper", "conditions": "20 µM;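 active = normalised median growth AUC below 0.1 of DMSO control; inactive = AUC 0.1 or higher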", "outline": "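Strains were passaged twice overnight without oxygen, then grown in mGAM in 96-well plates with each approved-drug library compound at 20 μM and 1% DMSO, starting at OD578 0.01. OD578 was read hourly for 24 h inside an anaerobic incubator. Curves were truncated at entry into stationary phase, and the trapezoidal-rule area under the curve was normalised to same-plate vehicle wells. The value is the median across three biological replicates.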", "values": [
      {"smiles": "CC(C)Cc1ccc(CC(=O)O)cc1", "note": "[Ibufenac]", "growth AUC normalised to DMSO control": "0.981 (inactive)"},
      {"smiles": "C[C@H]1[C@@H](O)O[C@@H]2O[C@@]3(C)CC[C@H]4[C@H](C)CC[C@@H]1[C@@]24OO3", "note": "[Artenimol]", "growth AUC normalised to DMSO control": "1 (inactive)"},
      {"smiles": "Cc1cc(C#N)cc(C)c1Oc1nc(Nc2ccc(C#N)cc2)nc(N)c1Br", "note": "[Etravirine]", "growth AUC normalised to DMSO control": "1.01 (inactive)"},
      {"smiles": "CC(C)[C@H]1CC[C@H](C(=O)N[C@H](Cc2ccccc2)C(=O)O)CC1", "note": "[Nateglinide]", "growth AUC normalised to DMSO control": "0.968 (inactive)"},
      {"smiles": "CCC(=O)c1c(O)cc(O)cc1O", "note": "[Flopropione]", "growth AUC normalised to DMSO control": "0.994 (inactive)"},
      {"smiles": "C[C@H](O)[C@H](O)[C@H]1CNc2[nH]c(N)nc(=O)c2N1", "note": "[Sapropterin dihydrochloride]", "growth AUC normalised to DMSO control": "0.977 (inactive)"},
      {"smiles": "CC(=O)Nc1ccc(C(=O)O)cc1", "note": "[Acedoben]", "growth AUC normalised to DMSO control": "0.997 (inactive)"},
      {"smiles": "CN1c2cc(O)c(N=NC(N)=O)cc2CC1S(=O)(=O)O", "note": "(stereo not given) [Carbazochrome sodium sulfonate]", "growth AUC normalised to DMSO control": "0.993 (inactive)"},
      {"smiles": "O=C(O)c1cc(=O)c2ccccc2o1", "note": "[Chromocarb]", "growth AUC normalised to DMSO control": "1 (inactive)"},
      {"smiles": "CCN1CCN(c2cc3c(cc2F)c(=O)c(C(=O)O)cn3C2CC2)CC1", "note": "[Enrofloxacin]", "growth AUC normalised to DMSO control": "0.00221 (active)"}
    ]}
  ]
}
